In the OligoGym collection one finds sensor-assay potency score (higher = more potent) data, which are given here for 15 sequences.
Also: reference of the scale not given here.

The target of this experiment is ACSL3. Nature of the experiment: pooled miR-30 sensor sort-seq; sequence = guide strand. The following applies: shRNA.
On to TAATCTTTAAGCATCCATCGGG, for which the sensor-assay potency score (higher = more potent) was 0.641.

The sequence TAAAGTATCACATCCAGGGTAT gave a sensor-assay potency score (higher = more potent) of 0.0296.

TATCTAAAGTATCACATCCAGG had a sensor-assay potency score (higher = more potent) of -0.889.

The sequence TTTACTAGTAATGATGTTGGTC returned a sensor-assay potency score (higher = more potent) of 0.628.

Regarding TTGTAGTCCCACACTTCGGAAA, the sensor-assay potency score (higher = more potent) was -1.33.

TTGAATTTACAGGCTTTGCTTT yielded a sensor-assay potency score (higher = more potent) of -0.455.

With TAATTCTAGAACATGGGCCAGA, the sensor-assay potency score (higher = more potent) was -0.696.

On to TACTAGTGGAAGATTCTTCAAA, for which the sensor-assay potency score (higher = more potent) is -0.312.

TACAGAGCCACCTTTGTCCATT showed a sensor-assay potency score (higher = more potent) of -0.892.

TTGCTGAAATAGCAGCTTCGGA: the sensor-assay potency score (higher = more potent) was -0.935.

In the case of TTTTTGAAGACTGATCTGCTAA, the sensor-assay potency score (higher = more potent) stood at 0.185.

TATTGTAGTCCCACACTTCGGA had a sensor-assay potency score (higher = more potent) of 0.568.

For TTTCACAGCAAACTAATGGTGC, the sensor-assay potency score (higher = more potent) was -0.648.

TAATTTTTGAAGACTGATCTGC: the sensor-assay potency score (higher = more potent) amounted to 0.522.

Turning to TTTGATTTCACAGCAAACTAAT, the sensor-assay potency score (higher = more potent) is -0.867.
